Residue numbers refer to the chain shown, from its start.
How the values were obtained:
Assay in all cases: protein-binding microarray (PBM); PBM: ~300 nM protein, 6 mM HEPES pH 7.8, 80 mM KCl, 0.5 mM EDTA, 0.5 mM EGTA, 6% glycerol, 35 ng/ul poly-dIdC, 1% milk, 1 h, room temperature; Ap Aiptasia and Nv Nematostella (sea anemones) / Co Capsaspora / Aq Amphimedon (sponge) / Dm Drosophila / Hu human; RHD is the Rel homology domain; high values mean tight binding
Details in all cases: dsDNA, one strand shown
[1] = molecular target: T1, GST-Nv-NF-kB (Cys allele) (Nematostella vectensis, UniProt E5G601 2-411)
T1 sequence: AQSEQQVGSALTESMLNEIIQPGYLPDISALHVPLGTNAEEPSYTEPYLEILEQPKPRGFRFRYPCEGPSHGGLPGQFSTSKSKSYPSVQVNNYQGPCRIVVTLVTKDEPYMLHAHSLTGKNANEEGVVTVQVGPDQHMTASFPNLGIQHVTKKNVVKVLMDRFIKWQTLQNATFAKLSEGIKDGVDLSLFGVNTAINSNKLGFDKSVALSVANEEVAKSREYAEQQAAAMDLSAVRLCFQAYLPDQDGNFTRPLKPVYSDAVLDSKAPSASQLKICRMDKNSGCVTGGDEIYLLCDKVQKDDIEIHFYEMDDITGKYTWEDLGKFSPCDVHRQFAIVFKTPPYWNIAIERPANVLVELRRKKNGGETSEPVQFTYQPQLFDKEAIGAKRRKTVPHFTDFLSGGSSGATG

[2] = molecular target: T2, GST-Dm-Relish (Drosophila melanogaster, UniProt Q94527 99-473)
T2 sequence: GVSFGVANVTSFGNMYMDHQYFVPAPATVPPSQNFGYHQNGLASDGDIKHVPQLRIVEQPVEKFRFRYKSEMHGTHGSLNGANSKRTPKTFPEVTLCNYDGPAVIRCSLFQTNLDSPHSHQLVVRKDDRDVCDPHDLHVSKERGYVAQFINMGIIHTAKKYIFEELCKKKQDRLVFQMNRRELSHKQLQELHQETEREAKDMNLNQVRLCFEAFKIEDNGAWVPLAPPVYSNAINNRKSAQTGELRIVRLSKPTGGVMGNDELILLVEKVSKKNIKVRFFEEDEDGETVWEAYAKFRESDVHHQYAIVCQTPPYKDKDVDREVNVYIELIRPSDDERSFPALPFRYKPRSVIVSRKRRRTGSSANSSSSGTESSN

[3] = molecular target: T3, GST-Aq-NF-kB (Amphimedon queenslandica, UniProt A9Y5G7 2-389)
T3 sequence: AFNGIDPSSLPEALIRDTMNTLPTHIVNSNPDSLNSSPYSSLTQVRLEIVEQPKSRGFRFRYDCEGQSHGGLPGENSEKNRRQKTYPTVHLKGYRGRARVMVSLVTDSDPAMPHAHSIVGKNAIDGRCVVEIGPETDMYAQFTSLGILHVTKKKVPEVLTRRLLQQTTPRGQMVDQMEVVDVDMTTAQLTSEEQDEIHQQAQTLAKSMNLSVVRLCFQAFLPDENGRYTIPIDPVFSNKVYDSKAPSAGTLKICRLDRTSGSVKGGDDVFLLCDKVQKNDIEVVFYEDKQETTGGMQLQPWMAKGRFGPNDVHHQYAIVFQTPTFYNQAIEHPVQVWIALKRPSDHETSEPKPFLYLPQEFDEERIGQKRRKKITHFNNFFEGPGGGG

[4] = molecular target: T4, GST-Co-NF-kB (Capsaspora owczarzaki, UniProt F1ARL5 200-546)
T4 sequence: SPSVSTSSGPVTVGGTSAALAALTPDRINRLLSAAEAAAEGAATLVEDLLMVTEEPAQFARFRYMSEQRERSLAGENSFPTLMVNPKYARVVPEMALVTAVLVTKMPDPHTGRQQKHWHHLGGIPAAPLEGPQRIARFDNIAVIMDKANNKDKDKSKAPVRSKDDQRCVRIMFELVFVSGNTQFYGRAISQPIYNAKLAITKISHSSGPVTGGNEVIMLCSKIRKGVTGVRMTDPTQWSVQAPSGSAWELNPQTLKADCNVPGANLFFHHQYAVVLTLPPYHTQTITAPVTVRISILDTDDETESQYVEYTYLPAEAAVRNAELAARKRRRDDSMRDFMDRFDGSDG

[5] = molecular target: T5, GST-Nv-NF-kB (Ser allele) (Nematostella vectensis, UniProt A7UNT2 2-411)
T5 sequence: T1 sequence with Q21R, C66S, S207N, E215Q, V217A, E225K, A268E, D399E

## CCGATTAACATCAGGATTTTACCTGATGTTAATCGGGTCTTGATTCGCTTGACGCTGCTG
[1]
  binding signal: 2.01 z-score
[2]
  binding signal: 3.21 z-score
[3]
  binding signal: 3.66 z-score

## CCGATTAACATCACGTAAGGGATTGATGTTAATCGGGTCTTGATTCGCTTGACGCTGCTG
[1]
  binding signal: 1.34 z-score
[3]
  binding signal: 2.43 z-score

## CCGATTAACATCAGGGTTAGTTGTGATGTTAATCGGGTCTTGATTCGCTTGACGCTGCTG
[4]
  binding signal: 1.11 z-score
[3]
  binding signal: 1.57 z-score

## CCGATTAACATCAAGGTATTTCCTGATGTTAATCGGGTCTTGATTCGCTTGACGCTGCTG
[1]
  binding signal: 1.66 z-score
[5]
  binding signal: 1.29 z-score
[2]
  binding signal: 3.08 z-score
[3]
  binding signal: 3.84 z-score

## CCGATTAACATCAATTCCCAACATGATGTTAATCGGGTCTTGATTCGCTTGACGCTGCTG
[1]
  binding signal: 2.32 z-score
[4]
  binding signal: 1.84 z-score
[3]
  binding signal: 1.17 z-score

## CCGATTAACATCAAGGACTTTCCTGATGTTAATCGGGTCTTGATTCGCTTGACGCTGCTG
[1]
  binding signal: 1.03 z-score
[2]
  binding signal: 3.11 z-score
[3]
  binding signal: 4.6 z-score

## CCGATTAACATCAAAAATTCCTATGATGTTAATCGGGTCTTGATTCGCTTGACGCTGCTG
[2]
  binding signal: 1.74 z-score
[3]
  binding signal: 1.2 z-score

## CCGATTAACATCACCCTTGCAGGTGATGTTAATCGGGTCTTGATTCGCTTGACGCTGCTG
[2]
  binding signal: 1.5 z-score
[3]
  binding signal: 1.27 z-score

## CCGATTAACATCACAGGAATTCCTGATGTTAATCGGGTCTTGATTCGCTTGACGCTGCTG
[2]
  binding signal: 3.05 z-score
[3]
  binding signal: 2.17 z-score

## CCGATTAACATCACGTAAATTCCTGATGTTAATCGGGTCTTGATTCGCTTGACGCTGCTG
[2]
  binding signal: 1.43 z-score
[3]
  binding signal: 1.08 z-score

## CCGATTAACATCAGGAATTTACATGATGTTAATCGGGTCTTGATTCGCTTGACGCTGCTG
[2]
  binding signal: 5.41 z-score
[3]
  binding signal: 1.28 z-score

## CCGATTAACATCAGGTTCTTACCTGATGTTAATCGGGTCTTGATTCGCTTGACGCTGCTG
[2]
  binding signal: 1.79 z-score
[3]
  binding signal: 1.38 z-score

## CCGATTAACATCACGGGCATTCCTGATGTTAATCGGGTCTTGATTCGCTTGACGCTGCTG
[2]
  binding signal: 2.37 z-score
[3]
  binding signal: 3.21 z-score

## CCGATTAACATCACGGAAAATCCTGATGTTAATCGGGTCTTGATTCGCTTGACGCTGCTG
[2]
  binding signal: 1.04 z-score
[3]
  binding signal: 3.9 z-score

## CCGATTAACATCAAGGAAAGTACTGATGTTAATCGGGTCTTGATTCGCTTGACGCTGCTG
[2]
  binding signal: 4.7 z-score
[3]
  binding signal: 2.33 z-score

## CCGATTAACATCAAAGAAATTCCTGATGTTAATCGGGTCTTGATTCGCTTGACGCTGCTG
[2]
  binding signal: 1.96 z-score
[3]
  binding signal: 1.44 z-score

## CCGATTAACATCAAAGGAATTTCTGATGTTAATCGGGTCTTGATTCGCTTGACGCTGCTG
[2]
  binding signal: 1.13 z-score
[3]
  binding signal: 1.12 z-score

## CCGATTAACATCAGGTATTTCCATGATGTTAATCGGGTCTTGATTCGCTTGACGCTGCTG
[2]
  binding signal: 2.79 z-score
[3]
  binding signal: 3.5 z-score

## CCGATTAACATCAGGAAAGTCCATGATGTTAATCGGGTCTTGATTCGCTTGACGCTGCTG
[2]
  binding signal: 3.2 z-score
[3]
  binding signal: 3.71 z-score

## CCGATTAACATCAGGGCAAGTACTGATGTTAATCGGGTCTTGATTCGCTTGACGCTGCTG
[2]
  binding signal: 1.44 z-score
[3]
  binding signal: 2.28 z-score

## CCGATTAACATCAAGGATTTTCCTGATGTTAATCGGGTCTTGATTCGCTTGACGCTGCTG
[2]
  binding signal: 1.44 z-score
[3]
  binding signal: 3.08 z-score

## CCGATTAACATCAGGAAAGACCATGATGTTAATCGGGTCTTGATTCGCTTGACGCTGCTG
[2]
  binding signal: 1.35 z-score
[3]
  binding signal: 1.49 z-score

## CCGATTAACATCAAAAATTCCGGTGATGTTAATCGGGTCTTGATTCGCTTGACGCTGCTG
[2]
  binding signal: 2.45 z-score
[3]
  binding signal: 2.94 z-score

## CCGATTAACATCAATGGGTTTCCTGATGTTAATCGGGTCTTGATTCGCTTGACGCTGCTG
[2]
  binding signal: 2.98 z-score
[3]
  binding signal: 1.07 z-score

## CCGATTAACATCAAAAAAATTTCTGATGTTAATCGGGTCTTGATTCGCTTGACGCTGCTG
[2]
  binding signal: 1.41 z-score
[3]
  binding signal: 1.23 z-score

## CCGATTAACATCAACGGAATTCCTGATGTTAATCGGGTCTTGATTCGCTTGACGCTGCTG
[2]
  binding signal: 2.11 z-score
[3]
  binding signal: 1.66 z-score

## CCGATTAACATCAGGGATGCCCATGATGTTAATCGGGTCTTGATTCGCTTGACGCTGCTG
[2]
  binding signal: 6.66 z-score
[3]
  binding signal: 2.22 z-score

## CCGATTAACATCAACAAAATTCCTGATGTTAATCGGGTCTTGATTCGCTTGACGCTGCTG
[2]
  binding signal: 1.6 z-score
[3]
  binding signal: 1.34 z-score

## CCGATTAACATCAGGTTTTTCCATGATGTTAATCGGGTCTTGATTCGCTTGACGCTGCTG
[2]
  binding signal: 2.68 z-score
[3]
  binding signal: 2.64 z-score

## CCGATTAACATCACGGAAACTCCTGATGTTAATCGGGTCTTGATTCGCTTGACGCTGCTG
[2]
  binding signal: 1.23 z-score
[3]
  binding signal: 3.4 z-score

## CCGATTAACATCACGGAAACTACTGATGTTAATCGGGTCTTGATTCGCTTGACGCTGCTG
[2]
  binding signal: 1.84 z-score
[3]
  binding signal: 1.46 z-score

## CCGATTAACATCACTGGAATTCCTGATGTTAATCGGGTCTTGATTCGCTTGACGCTGCTG
[2]
  binding signal: 2.95 z-score
[3]
  binding signal: 1.7 z-score

## CCGATTAACATCACGGAAATTTCTGATGTTAATCGGGTCTTGATTCGCTTGACGCTGCTG
[4]
  binding signal: 1.12 z-score
[2]
  binding signal: 1.36 z-score
[3]
  binding signal: 2.5 z-score

## CCGATTAACATCACGGAATTCCATGATGTTAATCGGGTCTTGATTCGCTTGACGCTGCTG
[2]
  binding signal: 1.4 z-score
[3]
  binding signal: 1.3 z-score

## CCGATTAACATCAAAAATTTTCCTGATGTTAATCGGGTCTTGATTCGCTTGACGCTGCTG
[4]
  binding signal: 1.7 z-score
[2]
  binding signal: 2.62 z-score
[3]
  binding signal: 1.81 z-score

Source: publication PMC5700166
